According to PubChem BioAssay (NCI):
Compounds without any hit were thinned out: in the full panel of roughly 79,000, 15% have a hit. Activity calls are given as the source filed them. Cut-off read from the data, not from the text of the source: active = growth inhibition above about 70%; inactive = the rest.

Legend:
[1] = NCI Yeast Anticancer Drug Screen. Data for the rad52 strain (AID 147);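 note: 0% = growth of vehicle-treated control cultures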; details: S. cerevisiae rad52 mutant growth inhibition, active compounds read high
Summary of the method: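 Here a repair-compromised yeast strain receives each compound; its growth is then quantified and normalised to vehicle-only controls.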

[2] = NCI Yeast Anticancer Drug Screen. Data for the wt1 strain (AID 149);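 note: 0% = growth of vehicle-treated wt1 cultures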; details: S. cerevisiae wt1 strain (SPY 50644) growth inhibition, active compounds read high
Summary of the method: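 Vehicle-normalised growth inhibition; strain wt1; compound exposure.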

[3] = NCI Yeast Anticancer Drug Screen. Data for the rad50EPP+ strain (AID 151);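 note: 0% = growth of vehicle-treated control cultures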; details: S. cerevisiae rad50 mutant strain, active compounds read high
Summary of the method: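 Read-out is yeast growth inhibition relative to vehicle; cells used were the rad50EPP+ strain.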

[4] = NCI Yeast Anticancer Drug Screen. Data for the mgt1 strain (AID 153); details: S. cerevisiae mgt1 mutant growth inhibition, active compounds read high
Summary of the method: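 Measured: inhibition of mgt1 yeast growth by compound, normalized to vehicle-treated cultures.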

[5] = NCI Yeast Anticancer Drug Screen. Data for the rad50 strain (AID 155);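 note: 0% = growth of vehicle-only cultures of the same strain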; details: S. cerevisiae rad50 strain growth inhibition, active compounds read high
Summary of the method: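 A DNA repair-deficient yeast mutant serves as the test organism; compound-induced growth inhibition is calculated against vehicle-treated cells.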

[6] = NCI Yeast Anticancer Drug Screen. Data for the mec2-1 strain (AID 157); details: S. cerevisiae mec2-1 strain, active compounds read high
Summary of the method: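 Using mec2-1 yeast: add compound, measure growth, express inhibition versus vehicle-treated cultures.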

[7] = NCI Yeast Anticancer Drug Screen. Data for the rad14 strain (AID 159);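 note: 0% = growth of vehicle-treated control cultures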; details: S. cerevisiae rad14 strain growth inhibition, active compounds read high
Summary of the method: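 Vehicle-treated cultures served as the baseline for growth inhibition of a DNA repair-mutant yeast strain exposed to each compound.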

[8] = NCI Yeast Anticancer Drug Screen. Data for the sgs1 mgt1 strain (AID 161);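 note: 0% = growth of cultures given vehicle only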; details: S. cerevisiae sgs1 mgt1 strain, active compounds read high
Summary of the method: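 Growth of a repair-deficient yeast mutant was monitored after compound treatment and expressed as inhibition relative to vehicle-treated cultures.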

[9] = NCI Yeast Anticancer Drug Screen. Data for the CLN2oe strain (AID 163);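 note: 0% = growth of vehicle-only control cultures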; details: S. cerevisiae CLN2oe strain, active compounds read high
Summary of the method: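 Whole-cell yeast growth assay. A strain engineered for altered cell-cycle control received compound, and inhibition relative to vehicle-treated cultures was recorded.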

[10] = NCI Yeast Anticancer Drug Screen. Data for the cln2 rad14 strain (AID 165);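 note: 0% = growth equal to vehicle treated cultures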; details: S. cerevisiae cln2 rad14 strain, active compounds read high
Summary of the method: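 Yeast strain cln2 rad14, bearing defects in cell cycle control and DNA repair, serves as the test system; values reflect growth inhibition compared with vehicle.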

[11] = NCI Yeast Anticancer Drug Screen. Data for the bub3 strain (AID 167); details: S. cerevisiae bub3 mutant strain, active compounds read high
Summary of the method: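 Inhibition values come from growth of compound-treated mutant yeast normalised to vehicle-treated controls.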

[12] = NCI Yeast Anticancer Drug Screen. Data for the wt2 strain (AID 169);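 note: 0% = growth of vehicle-treated yeast cultures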; details: S. cerevisiae wt2 strain growth inhibition, active compounds read high
Summary of the method: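 Treated yeast vs. vehicle-treated yeast: growth inhibition determined.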

[13] = NCI Yeast Anticancer Drug Screen. Data for the mlh1 strain (AID 171);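 note: 0% = growth of vehicle-treated control cultures of the same strain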; details: S. cerevisiae mlh1 strain growth inhibition, active compounds read high
Summary of the method: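 A yeast strain with a defined genetic lesion serves as the test organism. Cultures receive compound or vehicle, and growth is measured.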

[14] = NCI Yeast Anticancer Drug Screen. Data for the sgs1 strain (AID 173);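 note: 0% = growth of vehicle-only control cultures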; details: S. cerevisiae sgs1 mutant, active compounds read high
Summary of the method: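 A genetically defined yeast mutant is incubated with the test compound, and its growth is compared to that of the same strain given vehicle.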

[15] = NCI Yeast Anticancer Drug Screen. Data for the mlh1 rad18 strain (AID 175); details: S. cerevisiae mlh1 rad18 strain growth inhibition, active compounds read high
Summary of the method: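 Steps: expose repair-defective yeast to compound; measure growth; express inhibition against vehicle-treated controls.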

[16] = NCI Yeast Anticancer Drug Screen. Data for the rad18 strain (AID 177); details: S. cerevisiae rad18 mutant growth inhibition, active compounds read high
Summary of the method: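 Measured value is growth inhibition of a yeast strain bearing a DNA repair alteration, referenced to vehicle-treated cells.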

[17] = at 5.0 µM (retest, dose inferred, filed as 0.5)
[18] = at 50.0 µM (retest, dose inferred, filed as 5.0)

Measured: growth inhibition

O=Cc1ccc2c(c1)C(=O)c1ccccc1C2=O
active: [1]; at 33.0 µM 79% | [1]; at 100.0 µM 92% | [3]; at 33.0 µM 73% | [3]; at 100.0 µM 83% | [5]; at 33.0 µM 80% | [5]; at 50.0 µM 77.6% | [5]; at 100.0 µM 91% | [13]; at 100.0 µM 82% | [16]; at 100.0 µM 81%
inactive: [1]; at 1.2 µM 4% | [1]; at 3.7 µM 11% | [1]; at 11.0 µM 33% | [2]; at 1.2 µM 1% | [2]; at 3.7 µM -1% | [2]; at 11.0 µM 7% | [2]; at 33.0 µM 18% | [2]; at 100.0 µM 31% | [3]; at 1.2 µM 0% | [3]; at 3.7 µM 5% | [3]; at 11.0 µM 33% | [4]; at 1.2 µM 0% | [4]; at 3.7 µM 9% | [4]; at 11.0 µM 9% | [4]; at 33.0 µM 33% | [4]; at 100.0 µM 55% | [5]; at 1.2 µM 2% | [5]; at 3.7 µM 16% | [5]; [17] -11% | [5]; at 11.0 µM 44% | [5]; [18] 57% | [6]; at 1.2 µM 0% | [6]; at 3.7 µM 7% | [6]; [17] 6% | [6]; at 11.0 µM 12% | [6]; at 33.0 µM 21% | [6]; [18] 21% | [6]; at 50.0 µM 30.8% | [6]; at 100.0 µM 34% | [7]; at 1.2 µM 0% | [7]; at 3.7 µM -3% | [7]; at 11.0 µM 10% | [7]; at 33.0 µM 23% | [7]; at 100.0 µM 37% | [8]; [17] 5% | [8]; [18] 8% | [8]; at 50.0 µM 39.5% | [9]; at 1.2 µM -3% | [9]; at 3.7 µM -1% | [9]; at 11.0 µM 13% | [9]; at 33.0 µM 25% | [9]; at 100.0 µM 22% | [10]; [17] -21% | [10]; [18] 16% | [10]; at 50.0 µM 35.9% | [11]; at 1.2 µM -1% | [11]; at 3.7 µM -7% | [11]; [17] -3% | [11]; at 11.0 µM 8% | [11]; at 33.0 µM 9% | [11]; [18] 8% | [11]; at 50.0 µM 36.6% | [11]; at 100.0 µM 7% | [12]; at 1.2 µM 0% | [12]; at 3.7 µM 4% | [12]; at 11.0 µM 14% | [12]; at 33.0 µM 32% | [12]; at 100.0 µM 51% | [13]; at 1.2 µM 2% | [13]; at 3.7 µM 1% | [13]; at 11.0 µM 10% | [13]; at 33.0 µM 44% | [14]; at 1.2 µM -3% | [14]; at 3.7 µM -3% | [14]; at 11.0 µM 8% | [14]; at 33.0 µM 38% | [14]; at 100.0 µM 56% | [15]; [17] 10% | [15]; [18] 61% | [15]; at 50.0 µM 67.8% | [16]; at 1.2 µM -1% | [16]; at 3.7 µM 0% | [16]; at 11.0 µM 14% | [16]; at 33.0 µM 61%

CC(C)(C)N=C(NO)c1ccccc1
active: [5]; at 50.0 µM 70.2% | [8]; at 50.0 µM 74% | [14]; at 100.0 µM 76% | [15]; [18] 76% | [15]; at 50.0 µM 81.4% | [16]; at 100.0 µM 82%
inactive: [1]; at 1.2 µM 0% | [1]; at 3.7 µM 1% | [1]; at 11.0 µM 8% | [1]; at 33.0 µM 25% | [1]; at 100.0 µM 68% | [2]; at 1.2 µM 0% | [2]; at 3.7 µM 0% | [2]; at 11.0 µM 5% | [2]; at 33.0 µM 8% | [2]; at 100.0 µM 45% | [3]; at 1.2 µM 0% | [3]; at 3.7 µM 3% | [3]; at 11.0 µM 14% | [3]; at 33.0 µM 35% | [3]; at 100.0 µM 63% | [4]; at 1.2 µM -2% | [4]; at 3.7 µM 1% | [4]; at 11.0 µM 2% | [4]; at 33.0 µM 27% | [4]; at 100.0 µM 57% | [5]; at 1.2 µM -2% | [5]; at 3.7 µM -1% | [5]; [17] -6% | [5]; at 11.0 µM 2% | [5]; at 33.0 µM 14% | [5]; [18] 41% | [5]; at 100.0 µM 55% | [6]; at 1.2 µM -3% | [6]; at 3.7 µM 0% | [6]; [17] -2% | [6]; at 11.0 µM 2% | [6]; at 33.0 µM 12% | [6]; [18] 2% | [6]; at 50.0 µM 2.9% | [6]; at 100.0 µM 53% | [7]; at 1.2 µM -3% | [7]; at 3.7 µM -3% | [7]; at 11.0 µM 0% | [7]; at 33.0 µM 10% | [7]; at 100.0 µM 46% | [8]; [17] 7% | [8]; [18] 55% | [9]; at 1.2 µM -9% | [9]; at 3.7 µM -7% | [9]; at 11.0 µM -2% | [9]; at 33.0 µM -4% | [9]; at 100.0 µM 47% | [10]; [17] 8% | [10]; [18] 49% | [10]; at 50.0 µM 43.7% | [11]; at 1.2 µM -6% | [11]; at 3.7 µM -9% | [11]; [17] -11% | [11]; at 11.0 µM -4% | [11]; at 33.0 µM -9% | [11]; [18] 42% | [11]; at 50.0 µM 0.3% | [11]; at 100.0 µM 27% | [12]; at 1.2 µM 1% | [12]; at 3.7 µM 1% | [12]; at 11.0 µM 8% | [12]; at 33.0 µM 20% | [12]; at 100.0 µM 67% | [13]; at 1.2 µM 3% | [13]; at 3.7 µM 1% | [13]; at 11.0 µM 7% | [13]; at 33.0 µM 20% | [13]; at 100.0 µM 64% | [14]; at 1.2 µM 1% | [14]; at 3.7 µM 7% | [14]; at 11.0 µM 14% | [14]; at 33.0 µM 39% | [15]; [17] 3% | [16]; at 1.2 µM 1% | [16]; at 3.7 µM -1% | [16]; at 11.0 µM 38% | [16]; at 33.0 µM 38%
